Source: PubChem
Shown are actives, neighbours in structure and some others; about 7.8% of the full set was active somewhere.
MARV entry inh = Marburg virus entry inhibition | Marburg virus pseudotyped entry inhibition, cell reporter | Potency, µM (doses to about 37.8 µM), usual class: inhibitors | 300,000 compounds, 1.8% hits | AID 540276; calls by dose curve; tested in HEK293 cells
VACV Venus inh = inhibitors of vaccinia virus (Venus reporter). Potency, µM (highest dose often 36.5 µM), hits mostly inhibitors. Vaccinia virus Venus reporter expression, fluorescence. 330,000 compounds, 0.46% hits. AID 720580; calls by dose curve; tested in A549 cells; note: nearly all actives have a fitted effect of over 30% in size
VACV mCherry inh = inhibitors of vaccinia virus infection (mCherry reporter signal); 310,000 compounds, 0.63% hits; Potency, µM (top dose mostly 36.5 µM), hits mostly inhibitors; Vaccinia virus mCherry reporter infection, fluorescence; calls by dose curve; tested in A549 cells; note: nearly all actives have a fitted effect of over 35% in size
HCV inhibitor = HCV inhibition; Huh7.5.1 HCVcc-Cre infection, luciferase reporter, 44 h; Potency, µM (series often up to 41.8 µM), actives largely listed as inhibitors; 340,000 compounds, 3.4% hits; active = well fitted inhibition curve with a large enough effect; inconclusive = small, poorly fitted or top-dose-only effect, or another doubt; inactive = no such curve, though single readings can be large or run the other way
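Compounds are dispensed onto cells plated 4 h earlier at 1,000 per well, with HCVcc-Cre virus (about 0.5 moi) added next. Following 44 h of culture, luminescent signal is measured for 15 sec after 15 min with substrate at room temperature.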
LASV entry inh = Lassa virus entry inhibition; Lassa virus pseudotype entry inhibition, cell reporter; Potency, µM (highest dose often 37.9 µM), actives largely listed as inhibitors; 300,000 compounds, 1.2% hits; AID 540256; calls by dose curve; tested in HEK293 cells; note: nearly all actives have a fitted effect of over 50% in size
HCMV antiviral = human cytomegalovirus inhibition; activity change, negative = inhibition, % at 57.5 µM; HFF cells, HCMV-luciferase reporter, 72 h; active compounds read low; AID 1259415; 410,000 compounds, 4.5% hits; in the data active = activity change below about -60%; inconclusive = no clear call, values can overlap the other calls; inactive = above about -39%
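Steps: HFFs plated, 16 h 37C; compounds added; HCMV-luciferase added to MOI 1 PFU/cell; 72 h 37C; OneGlo reagent, 5 min room temperature; luminescence read, normalized to controls.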
Numbers stand for hits; – = inactive; ? = inconclusive; · = no result shown; ! = a repeat was not active; [ ] = remark or other dose.

SMILES | MARV entry inh | VACV Venus inh | VACV mCherry inh | HCV inhibitor | LASV entry inh | HCMV antiviral
c1ccc2c(CSc3ncnc4nc[nH]c34)cccc2c1 | – | – | – | ? | ? | -69
COc1ccccc1C1Nc2ccccc2-n2c(-c3ccccc3)c3c(=O)n(C)c(=O)n(C)c3c21 (stereo not drawn) | ? | – | – | · | ? | -96.4
CC(=O)c1cccc(NC(=O)C(CC(C)C)NS(=O)(=O)c2ccc3c(c2)CCN3C(C)=O)c1 (stereo not drawn) | – | – | – | · | – | –
O=C(NCC1Cc2cc(F)cc(-c3cnccn3)c2O1)c1cccc(-c2ccccc2F)c1 (stereo not drawn) | · | – | – | · | · | ·
CC(C)(O)C#Cc1ccc(CN2CCc3nnc(CNC(=O)c4cccc(F)c4)n3CC2)cc1 | · | – | – | · | · | ·
O=c1ccsc2ccccc12 | – | – | – | – | – | –
c1ccc2nc(-c3ccc4c(c3)OCO4)ccc2c1 | · | – | – | – | · | –
Cc1ccc(CCNC(=O)c2cc3ccccn3n2)cc1 | · | – | – | · | – | –
Cc1cccc(-c2ccc3ncnc(NCc4cccs4)c3c2)c1 | · | · | · | · | · | -76.3
Nc1ncnc2c1ncn2C1OC(CO)C(O)C1O (stereo not drawn) | · | – | – | – | · | –
CCOc1ccc(C(=O)NC(=S)Nc2ncccc2C)cc1[N+](=O)[O-] | – | – | – | ? | – | –
CC(=O)Nc1ccc(C2=NNC(=Nc3ccc(S(=O)(=O)N4CCOCC4)cc3)SC2)cc1 | 11µM | – | – | ? | ? | –
CCC(=O)N1[C@H](CO)[C@@H]2c3ccccc3N(C(=O)Nc3ccc(Cl)cc3)C[C@@H]21 | · | · | · | · | · | –
Cc1nnc(C)c2c(C)n(C(C)c3ccccc3)c(C)c12 (stereo not drawn) | – | – | – | 10µM | – | ?
COCCN=c1scc(-c2cc(OC)c(OC)c(OC)c2)n1/N=C/c1c(C)[nH]c2ccccc12 | 11µM | ? | ? | 8.9µM | ? | –
O=C1C(=O)N(Cc2cccc([N+](=O)[O-])c2)c2ccccc21 | 11µM | – | – | – | ? | –
O=c1c2cc(F)ccc2sn1-c1ccccc1 | · | – | – | ? | · | –
CSc1nnc2c3ccccc3n(Cc3ccccc3)c2n1 | – | – | · | – | – | –
Cc1ccc(-c2nnc(NC(=O)c3ccc([N+](=O)[O-])o3)o2)c(C)c1 | – | ? | ? | ? | – | ?
CN(C(=O)CNC(=O)OCc1ccccc1)c1ccc(Br)cc1C(=O)c1ccccc1Cl | 5.8µM | ? | ? | ? | ? | ?
CCCCc1ccc(NC(=O)CSC2=NN3CCCC(=O)N=C3S2)cc1 | ? | – | – | 11.2µM | ? | –
CC(=O)Nc1ccc(S(=O)(=O)NCCSCc2ccc(Cl)cc2Cl)cc1 | ? | ? | ? | ? | ? | -67
CC(C)CCNC(=O)c1ccc2c(c1)nc1n2CCCCC1 | · | – | – | · | ? | –
CC1(C(=O)NCc2ccccc2Br)CCN1Cc1c(F)cccc1F (stereo not drawn) | · | – | – | · | · | -61.1
CCn1nc(C)cc1C(=O)Sc1cccc(Br)c1 | – | –[7.34 µM] | –[7.34 µM] | – | – | -106.5
SMILES | MARV entry inh | VACV Venus inh | VACV mCherry inh | HCV inhibitor | LASV entry inh | HCMV antiviral
CCN1CCN(c2ccc(S(=O)(=O)N3CCOCC3)cc2NC(=O)c2cccc([N+](=O)[O-])c2)CC1 | ? | – | ? | ? | – | –
Cc1ccccc1C(=O)NC(C)c1nnc2n1CCN(Cc1ccc(F)cc1)CC2 (stereo not drawn) | · | – | – | · | · | ·
CCCCn1nnc(NC(=S)NC(=O)c2ccc(-c3cccc(Cl)c3Cl)o2)n1 | ? | 0.11µM | ? | – | – | ·
COc1ccc(C(=O)Nc2ccccc2N2CCCCC2)cc1[N+](=O)[O-] | · | · | · | ? | · | -63
Cc1cc(C)nc(N(C#N)CC(=O)N(c2ccccc2)C(C)C)n1 | – | – | · | – | – | –
CCOc1ccccc1NC(=O)C(NS(=O)(=O)c1cccc2nsnc12)c1ccccc1 (stereo not drawn) | · | – | – | · | – | –
CC1CCN(S(=O)(=O)c2cn(CC(=O)Nc3cccc(C(F)(F)F)c3)c(=O)c3ccccc23)CC1 | ? | – | – | · | ? | ?
Cc1cccc(N2CCN(C(=O)c3cn(C4CCCCC4)c(=O)c4c3c3ccccc3n4C)CC2)c1C | ? | – | – | · | ? | –
Clc1cccc(N2Cc3cc(-c4ccccc4)ccc3-n3nncc3C2)c1 | · | – | – | · | · | -108
Cc1ccc(-n2ncc(C(=O)NCc3ccco3)c2C2CCN(C(=O)OC(C)(C)C)CC2)cc1 | · | – | – | · | ? | –
CCOC(=O)C1(Cc2cccc(OC)c2)CCN(Cc2ccc(C)s2)CC1 | 5µM | – | – | ? | 4.5µM | –
Cc1ccc(C(=O)Nc2ccc(F)cc2)cc1S(=O)(=O)N1CCCCCC1 | · | – | – | · | ? | -101
CCN(c1ccccc1)S(=O)(=O)c1cccc(C(=O)NCC(c2ccco2)N2CCCC2)c1 (stereo not drawn) | ? | – | – | 10µM | – | –
O=C(NCCc1ccccc1Cl)c1ccc2c(c1)nc1n2CCCCC1 | · | – | – | · | ? | -81
Cc1nc(C#N)nc(Oc2ccccc2)c1Cl | · | – | – | · | · | ·
CSc1ccc(NC(=O)Nc2cc(C)ccn2)cc1 | 7.1µM | – | – | – | 7.1µM | –
O=c1c2ccccc2nc(CSc2ncnc3nc[nH]c23)n1-c1ccccc1 | – | · | · | – | – | –
Cn1cccc1/C=C1\CCC/C(=C\c2cccn2C)C1=O | ? | · | · | 13µM | – | –
CC(C)CCN(C(=O)Nc1ccc(Cl)c(Cl)c1)C1CCN(C(C)C)CC1 | · | – | – | · | – | –
Cc1csc(CNc2ncnc3ccc(-c4cccnc4)cc23)c1 | · | · | · | · | · | –
O=C(Cc1cccs1)Nc1ccc(C(=O)O)cc1 | ? | – | · | – | – | -77.0
O=c1[nH]sc2ccccc12 | ? | – | – | ? | – | -73
CCC(=O)N1CCN(c2ccccc2NC(=O)c2ccc(-c3cccc([N+](=O)[O-])c3)o2)CC1 | ? | – | – | ? | – | –
CC(C)CON=C1C[C@@H](O)[C@@H](O)[C@@H]2[C@H]3C(=O)N(C4CCCCC4)C(=O)[C@@H]3CC[C@H]12 | – | · | · | · | ? | ·
CCCCC(=O)Nc1nnn(CCC)n1 | – | – | – | – | – | –
SMILES | MARV entry inh | VACV Venus inh | VACV mCherry inh | HCV inhibitor | LASV entry inh | HCMV antiviral
C=CC1=C(C)C2=CC3=NC(=C(CC(=O)[O-])C4=NC(=C(C)C4=C([O-])[O-])C=c4[n-]c(c(C)c4CC)=CC1=N2)C(CCC(=O)[O-])C3C.[Cu+2].[Na+].[Na+].[Na+] (stereo not drawn) | · | – | – | · | · | ·
O=[N+]([O-])c1ccc2c(c1)S(=O)(=O)C=C2 | ? | · | · | · | 3.3µM | ·
CCOc1ccc(S(=O)(=O)NCC(c2ccc3c(c2)OCO3)N2CCN(C)CC2)cc1 (stereo not drawn) | 7.9µM | – | – | ? | ? | –
Cc1oc2c(O)c(O)ccc2c(=O)c1-c1cnn(-c2ccccc2)c1 | – | · | · | – | – | –
CCOC(=O)c1c(NC(=O)Cc2cccs2)sc(C)c1C | – | – | – | 35.5µM | – | –
CC1(C(=O)NCc2ccccc2Br)CCN1Cc1ccccc1OC(F)F (stereo not drawn) | · | – | – | · | · | –
